Several values for one entry are separate records, joined by “and”; a condition that tells them apart may be missing. Equal values may be shown once. Screen size: about 16,000 compounds; about 5,800 (36%) were called active. About 23% were inconclusive and are not listed. The list shows a part of the results. Unmarked numbers belong to inactive results. Calls follow the shape of the dose curve; as a rule, active = well fitted curve in the direction sought with a large enough effect; inconclusive = small, poorly fitted or top-dose-only effect, or effect the other way; inactive = no such curve, though single readings can be large or run the other way.
% is scaled to controls: 0 for no effect and ±100 for the full control effect.

For this experiment, the target named is Cytochrome P450 2C19 (Homo sapiens) (UniProt P33261). The experiment can be described thus: Cytochrome panel assay with activity outcomes. Particulars: recombinant CYP, pro-luciferin dealkylation, luminescence, p450-cyp2c19; series mostly up to 57.1 µM; activity, negative = inhibition: at the top concentration.
Sequence of Cytochrome P450 2C19 (Homo sapiens) (P33261 whole entry, looked up): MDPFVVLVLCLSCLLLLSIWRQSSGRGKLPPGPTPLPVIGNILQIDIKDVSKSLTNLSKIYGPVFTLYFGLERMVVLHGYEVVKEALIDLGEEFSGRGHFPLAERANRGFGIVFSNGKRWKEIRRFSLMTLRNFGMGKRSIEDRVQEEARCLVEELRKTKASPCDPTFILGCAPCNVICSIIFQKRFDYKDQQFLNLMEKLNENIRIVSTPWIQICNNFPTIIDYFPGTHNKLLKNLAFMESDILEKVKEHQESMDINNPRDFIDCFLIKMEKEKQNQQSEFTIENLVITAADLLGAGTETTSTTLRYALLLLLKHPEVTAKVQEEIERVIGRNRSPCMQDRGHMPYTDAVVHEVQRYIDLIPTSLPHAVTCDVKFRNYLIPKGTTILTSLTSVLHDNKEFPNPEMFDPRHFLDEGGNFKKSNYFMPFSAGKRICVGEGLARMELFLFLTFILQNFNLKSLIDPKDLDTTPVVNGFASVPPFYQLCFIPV
With `CC(C)(C)OC(=O)[C@H]([C@@H]1N[C@@H](C(=O)O)C(C)(C)S1)N1C(=O)c2ccccc2C1=O`, the activity, negative = inhibition was 36.7% [at 11.4 µM].
With `CC(CO)(CO)Nc1ncnc2ccccc12`, the activity, negative = inhibition was 1.8% [at 11.4 µM].
Turning to `O=C(O)CNC(=O)[C@@H](CS)Cc1ccccc1`, the activity, negative = inhibition was 55.1% [at 25.6 µM].
In the case of `NCCCCNS(=O)(=O)c1ccc2c(Cl)cccc2c1`, the concentration at half-maximal activity (AC50) was 2.51 nM (active).
As to `Cc1nc2ncnn2c(C)c1CCC(=O)N1CCN(C(=O)c2ccco2)CC1`, the “activity, negative = inhibition” value was -5.78%.
Take `COc1ccc(C(=O)n2nc(-c3ccccc3)nc2SC)cc1`: the “activity, negative = inhibition” value is -24.6%.
As for `CCCCCCCNS(=O)(=O)c1cccc2c(Cl)cccc12`, the concentration at half-maximal activity (AC50) was 126 nM (active).
As for `NCCCCNS(=O)(=O)c1cccc2c(Cl)cccc12`, the concentration at half-maximal activity (AC50) was 100 nM (active).
For `COc1ccc(-n2c(=O)c(-c3cn(C)c4ccccc34)nc3cnc(OC)nc32)cc1`, the “activity, negative = inhibition” value is -5%.
For the molecule `COc1ccc(C2C(C(=O)N3CCOCC3)CCC(=O)N2c2ccc(OC)cc2)cc1` (configuration not stated), the AC50 entry was “inactive”.
`c1ccc(SCCc2ccncc2)cc1`: the concentration at half-maximal activity (AC50) is 447 nM (active) and 794 nM (active).
On to `CCOc1cccc2cc(C(N)=O)c(=NCc3ccccc3)oc12`, for which the AC50 was 10000 nM (active).
As to `CN(C)Cc1ccccc1-c1nccc(NCc2cccs2)n1`, the “activity, negative = inhibition” value was -9.43%.
Consider `CCN(CC)c1ccc2c(c1)OC(N)=C(C#N)C2c1cccnc1` (configuration not stated), for which the AC50 was 891 nM (active).
In the case of `COc1ccc(CNc2ccnc(-c3ccccc3C(F)(F)F)n2)c(OC)c1`, the concentration at half-maximal activity (AC50) is 10000 nM (active).
Consider `CC(=O)N1CCC2(CCCN(c3ccccn3)C2)CC1`, for which the “activity, negative = inhibition” value is -20.4%.
With `O=C(CCN1C(=O)C2C3C=CC(C3)C2C1=O)NCCN1CCCc2ccccc21` (configuration not stated), the AC50 (in general, the midpoint of the concentration-response curve, whichever way the signal moves) was 28200 nM (active).
On to `COc1cc(C)nc(N2CCCC(C(=O)Nc3cc(Cl)ccc3OC)C2)n1` (configuration not stated), for which the AC50 is 126 nM (active).
For the molecule `COc1ccc(N2CCN(C(=S)Nc3cccc(C)c3)CC2)cc1`, the “activity, negative = inhibition” value was -9.17%.
Consider `CC(C)Cn1c(SCc2nc3ccccc3c(=O)[nH]2)nc2ccccc2c1=O`, for which the AC50 is 2510 nM (active).
`C#C[C@H](N)CCC(=O)O`: the “activity, negative = inhibition” value is 75.3%.
Consider `CC1(C)CC(=O)C2=C(C1)Nc1cc3c(cc1C2c1ccc(F)cc1)OCO3` (configuration not stated), for which the concentration at half-maximal activity (AC50) was 4470 nM (active).
For the molecule `C=CC[C@@H]1C=C[C@@H](O/N=C(/C)CCC(=O)OC[C@@H]2O[C@H](C#Cc3ccccc3)C=C[C@@H]2Oc2ccc(C)cc2)[C@@H](CO)O1`, the activity, negative = inhibition is -42.3% [at 11.4 µM].
With `Oc1ccc(Cn2cc[nH]c2=S)cc1`, the “activity, negative = inhibition” value was 5.78%.
With `COC(=O)C/C=C\[C@H](C)[C@H](CO)NS(=O)(=O)c1ccc(C)cc1`, the activity, negative = inhibition is 44.8% [at 11.4 µM].
Regarding `CN1CCc2cc(Cl)c(O)cc2[C@H](c2ccccc2)C1`, the “activity, negative = inhibition” value is -13.6%.
For `Cc1cc(C)c(-c2cc([C@H](C)O/N=C3/[C@H]4OC4[C@@H](O)[C@H]4[C@H]3CCn3c(=O)n(-c5ccccc5)c(=O)n34)on2)c(C)c1` (some centres not stated), the activity, negative = inhibition is -40% [at 11.4 µM].
Same read-out and setting: the figure for `O=C1C(=O)c2ccccc2C(O)=C1C1CCC(c2ccc(Cl)cc2)CC1` (configuration not stated) is -17% [at 25.6 µM].
For `COc1cc2c(cc1OC)C(C(=O)Nc1cccc(C)n1)C(c1cccnc1)N(C)C2=O` (configuration not stated), the half-maximal activity concentration (AC50) was 251 nM (active).
`CCOC(=O)c1c2c(n3ccccc13)C(=O)c1ccccc1C2=O`: the activity, negative = inhibition was 0.385% [at 11.4 µM].
As to `Cn1c(=O)c2[nH]c(SCCN3CCOCC3)nc2n(C)c1=S`, the activity, negative = inhibition was -14.1% [at 11.4 µM].
As for `CCOc1ccc(C(Nc2ccc(C)cc2)P2(=O)OCC(C)(C)CO2)cc1` (configuration not stated), the AC50 is 25100 nM (active).

Values taken from PubChem BioAssay AID1851 (National Center for Advancing Translational Sciences (NCATS), 2009).
